Bioassay records (PubChem BioAssay)
The entries come from a sample that favours hits as a whole.
nsP2pro inh = Primary qHTS for inhibitors of NSP2Pro chikungunya virus (CHIKV); FRET peptide cleavage, nsP2pro, fluorescence 1 h; AID 1964107, 2024; Polyprotein P1234 (Chikungunya virus (strain S27-African prototype)), Q8JUX6; actives 1.1% (n = 31,000); Potency, µM (doses to about 24.9 µM), hits mostly inhibitors; further: nearly all actives have a fitted effect of over 60% in size
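FRET cleavage of 2.5 uM peptide 2 by 150 nM CHIKV protease domain at pH 8.0 (Tris, Tween 20). Compounds at 7 concentrations (up to 25 uM) preincubated 15 min. Fluorescence read after 1 h at room temperature.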
CHIKV nsP2 cell = Secondary cell base assay for inhibitors of NSP2Pro Chikungunya virus (CHIKV) | cell-based CHIKV nsP2 protease reporter assay | Potency, µM (highest dose often 51.1 µM), hits mostly inhibitors | actives 10% (n = 450) | shares compounds with nsP2pro inh; further: nearly all actives have a fitted effect of over 70% in size
Target sequence (Q8JUX6 220-798 limits assumed): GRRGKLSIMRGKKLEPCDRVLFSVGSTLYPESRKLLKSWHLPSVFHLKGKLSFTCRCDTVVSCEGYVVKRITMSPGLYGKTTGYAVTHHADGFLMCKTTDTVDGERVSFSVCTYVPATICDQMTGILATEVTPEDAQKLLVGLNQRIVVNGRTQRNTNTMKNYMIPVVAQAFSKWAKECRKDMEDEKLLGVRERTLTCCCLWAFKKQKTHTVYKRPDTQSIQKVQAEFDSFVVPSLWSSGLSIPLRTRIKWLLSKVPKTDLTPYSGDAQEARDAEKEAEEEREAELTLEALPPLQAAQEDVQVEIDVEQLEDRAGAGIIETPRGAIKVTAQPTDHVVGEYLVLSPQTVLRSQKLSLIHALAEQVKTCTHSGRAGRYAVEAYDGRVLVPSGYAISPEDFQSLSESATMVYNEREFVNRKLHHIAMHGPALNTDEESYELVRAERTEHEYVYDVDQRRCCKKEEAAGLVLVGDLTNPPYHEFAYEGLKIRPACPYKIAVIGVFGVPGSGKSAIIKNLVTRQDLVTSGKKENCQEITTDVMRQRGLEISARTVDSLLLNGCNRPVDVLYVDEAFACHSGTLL
NSP2 full ctr = Selectivity profile for inhibitors of NSP2Pro chikungunya virus (CHIKV): Full length NSP2 enzyme counterscreen (CHIKV-NSP2). Potency, µM (top dose mostly 50.7 µM), actives largely listed as inhibitors. actives 39% (n = 410). Full-length CHIKV NSP2 protease enzymatic counterscreen. shares compounds with nsP2pro inh; further: nearly all actives have a fitted effect of over 65% in size
Furin counter = Selectivity profile for inhibitors of NSP2Pro chikungunya virus (CHIKV): Human furin counterscreen | Recombinant human furin enzymatic counterscreen, fluorogenic substrate | AID 1964102, 2024 | Potency, µM (doses to about 50.6 µM), hits mostly inhibitors | shares compounds with nsP2pro inh | actives 6% (n = 410)
nsP2 NS23 pep = Selectivity profile for inhibitors of NSP2Pro chikungunya virus (CHIKV): Endogenous NS2/3 peptide Counterscreen. shares compounds with nsP2pro inh. Purified CHIKV nsP2 protease, endogenous NS2/3 peptide cleavage. Potency, µM (top dose mostly 51 µM), usual class: inhibitors. actives 34% (n = 410). AID 1964103, 2024; further: nearly all actives have a fitted effect of over 55% in size
Papain cs = Selectivity profile for inhibitors of NSP2Pro chikungunya virus (CHIKV): Papain Counterscreen. shares compounds with nsP2pro inh. purified papain protease activity, enzymatic inhibition. Potency, µM (highest dose often 51 µM), usual class: inhibitors. actives 5% (n = 410). AID 1964104, 2024
nsP2pro confirm = Confirmatory qHTS for inhibitors of NSP2Pro chikungunya virus (CHIKV); shares compounds with nsP2pro inh; CHIKV nsP2 protease enzymatic activity, qHTS; Potency, µM (titrated, usually from 25.5 µM), most hits filed as inhibitors; actives 43% (n = 410); AID 1964105, 2024; further: nearly all actives have a fitted effect of over 75% in size
HCV NS3 counter = Selectivity profile for inhibitors of NSP2Pro chikungunya virus (CHIKV): NS34A-HCV Counterscreen; shares compounds with nsP2pro inh; actives 20% (n = 410); Potency, µM (titrated, usually from 50.9 µM), actives largely listed as inhibitors; HCV NS3/4A protease biochemical counterscreen; further: nearly all actives have a fitted effect of over 55% in size
Each line names hits and unclear results; the compound was inactive in the other large screens (follow-up assays come after a bar, where shown). The call rests on the fitted dose curve.

c1nc(NCCC2CCCO2)c2cc(-c3ccc4c(c3)OCO4)ccc2n1 (stereo not drawn)	none
C=C1[C@@H](C)[C@H]2[C@H](Cc3ccccc3)NC(=O)[C@]23OC(=O)/C=C/C(=O)CCC[C@@H](C)C/C=C/[C@H]3[C@@H]1O	nsP2pro inh 2.5µM | CHIKV nsP2 cell 0.71µM | NSP2 full ctr 7.3µM | Furin counter inactive | nsP2 NS23 pep 8.2µM | Papain cs inactive | nsP2pro confirm 1.1µM | HCV NS3 counter 0.37µM
C=CC(=O)Nc1cc(Nc2ncc(C(=O)OC(C)C)c(-c3cn(C)c4ccccc34)n2)c(OC)cc1N(C)CCN(C)C	none
CCCC(=O)O[C@]1(C(=O)COC(C)=O)CC[C@H]2C3C[C@H](F)C4=CC(=O)C=C[C@]4(C)[C@@]3(F)[C@@H](O)C[C@@]21C (stereo partly drawn)	none
COc1ccc(-n2c(C)c(C(C)=O)c3ccccc32)cc1	none
COc1ccc(C(=O)n2nc(-c3ccc(Cl)cc3)nc2NCc2ccco2)cc1	none
CC1(C)OC(=O)C=C[C@@]2(C)C1CC(=O)[C@]1(C)C2CC[C@@]2(C)[C@H](c3ccoc3)OC(=O)[C@H]3O[C@]321 (stereo partly drawn)	nsP2pro inh 3.42µM | CHIKV nsP2 cell inactive | NSP2 full ctr inconclusive | Furin counter inactive | nsP2 NS23 pep inactive | Papain cs inactive | nsP2pro confirm inactive | HCV NS3 counter inactive
CCS(=O)(=O)Nc1ccc(C)n(CC(=O)NC2CCCCC2)c1=O	none
CC1(C)CC(NC(=O)C(=O)Nc2ccc(Br)cc2)CC(C)(C)N1	none
O=C1COc2ccc(N3CCOCC3)nc2CN1Cc1ccc(F)cc1	nsP2pro inh 11µM
CS(=O)(=O)c1ccc(CC(=O)N[C@H](c2ccccn2)C2CC(O)C2)cc1 (stereo partly drawn)	none
Cc1c(Cl)cc([S+](=O)([O-])O)cc1NC(=O)NC[C@H](N)C(=O)O	none
CCc1ccc(CN2CCc3nc(N4CCN(CC)CC4)ncc3C2)cc1	none
CCCCNC(=O)c1ccc2c(c1)ncn2-c1cccc(C)c1	none
Cc1cc(C)nc(NC(=S)N2CCN(c3ccc4cn(C)nc4c3)CC2)c1	none
CCN1CCN(c2ncc3c(n2)CCN(Cc2cc(F)cc(F)c2)C3)CC1	none
Cc1ccc(CNC(=O)c2nc(SCc3ccc(C)cc3)ncc2Cl)cc1	none
CN1CCN(C2=Nc3ccccc3Nc3ccc(Cl)cc32)CC1	none
CC(=O)N1CCOc2ccc(CCC(=O)N3CCN(C4CCCCC4)CC3)cc2C1	none
CCCCN1CCc2nc(N3CCN(C)CC3)ncc2C1	nsP2pro inh 10µM
CC(Cc1ccc(O)c(O)c1)C(C)Cc1ccc(O)c(O)c1 (stereo not drawn)	nsP2pro inh 9.9µM | CHIKV nsP2 cell inactive | NSP2 full ctr 29µM | Furin counter inactive | nsP2 NS23 pep 21µM | Papain cs inactive | nsP2pro confirm 8µM | HCV NS3 counter inactive
O=C(OCc1ccccc1)N1CCN(C(=O)[C@H](Cc2ccc(O[S+](=O)([O-])c3cccc4cnccc34)cc2)N[S+](=O)([O-])c2cccc3cnccc23)CC1	none
CNC1=C(c2ccc(F)cc2)C(=O)N(Cc2ccccc2)C1	none
COc1ccc2nc(-c3cccc(OCc4ccccc4)c3)sc2c1	none
CC(Cc1ccncc1)Nc1nccc(-c2cnn(-c3ccccc3)c2)n1 (stereo not drawn)	none
O=S(=O)(NCCSc1nnnn1-c1ccccc1)c1ccc(F)cc1	none
COc1cc(CC(=O)O)ccc1O	none
O=C(c1ccc2c(c1)ncn2-c1ccc(Cl)cc1)N1CCCCC1	none
CC(=O)Oc1ccccc1C(=O)O	none
O=C(O)c1ccc(-n2cccc2/C=C2\SC(=O)N(Cc3ccc(F)cc3)C2=O)cc1	none
CC(C)(O)C1CC(=O)C2(C)C(CCC3(C)C(c4ccoc4)OC(=O)C4OC432)C12CCC(=O)OC2 (stereo not drawn)	nsP2pro inh 0.858µM | CHIKV nsP2 cell inactive | NSP2 full ctr inconclusive | Furin counter inactive | nsP2 NS23 pep inactive | Papain cs inactive | nsP2pro confirm inconclusive | HCV NS3 counter inconclusive
O=C(O)c1ccc(-n2cccc2/C=C2\SC(=O)N(Cc3ccccc3Cl)C2=O)cc1	none
O=[N+]([O-])c1ccc(S(=O)(=O)c2ccc(Cl)cc2)nc1	nsP2pro inh 0.316µM | CHIKV nsP2 cell 2.06µM | NSP2 full ctr 0.73µM | Furin counter 16.3µM | nsP2 NS23 pep 1.83µM | Papain cs inactive | nsP2pro confirm 0.449µM | HCV NS3 counter 5.17µM
O=C(O)CC(O)C(=O)O (stereo not drawn)	none
O=C1OCCN1C1CCN(Cc2ccccc2)CC1	none
O=S(=O)(Nc1cnc2ccccc2c1)c1ccc(NCc2cccc(Cl)c2O)cc1	none
CCOc1ccc(C(=O)Oc2ccc(-c3nc4ccccc4[nH]3)cc2)cc1	none
COCCn1c(C)cnc1CCNS(=O)(=O)c1cc(OC)ccc1OC	none
Cc1ccc(NC(=O)C(=O)NC2CC(C)(C)NC(C)(C)C2)cc1	none
CCOc1ccc(CCNC(=O)c2cc3sccc3n2Cc2ccncc2)cc1OCC	none
